Laboratory results from the supplement of paper PMC9942566.
± gives the standard deviation of the averaged measurements.

System: Serratia marcescens K904 PosmB-luxCDABE reporter (pMQ747)
Test: PosmB-lux reporter fold induction (RLU/OD600 relative to no-compound control), highest over Biolog concentrations; higher = stronger Rcs reporter activation
Settings: Biolog plate: PM11; well positions: C1-4; wild type K904; 4 h
Experimental: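 Serratia marcescens K904 (wild type) or its isogenic ΔrcsB mutant, carrying the Rcs-dependent PosmB-luxCDABE reporter plasmid pMQ747, was grown in LB at OD600 0.1 in Biolog Phenotype MicroArray plates PM11-20 for 4 h at 30-32°C. Each compound is present at 3-4 proprietary concentrations (not stated); per the Fig. S1 legend the value given is the highest fold over those wells. Three independent trials.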

Compound	PosmB-lux reporter fold induction
Cc1c(N)nc([C@H](CC(N)=O)NC[C@H](N)C(N)=O)nc1C(=O)N[C@H](C(=O)N[C@H](C)[C@@H](O)[C@H](C)C(=O)N[C@H](C(=O)NCCc1nc(-c2nc(C(=O)NCCC[S+](C)C)cs2)cs1)[C@@H](C)O)[C@@H](OC1OC(CO)C(O)C(O)C1OC1OC(CO)C(O)C(OC(N)=O)C1O)c1cnc[nH]1 (stereo not given in full) [Bleomycin]	1.6 ± 0.14

Same assay, conditions: Biolog plate: PM11; well positions: G9-12; wild type K904; 4 h

Compound	PosmB-lux reporter fold induction
O=[Te]([O-])[O-].[K+].[K+] [Potassium tellurite]	1.58 ± 0.69

Same assay, conditions: Biolog plate: PM13; well positions: A9-12; wild type K904; 4 h

Compound	PosmB-lux reporter fold induction
[Cl][Ni][Cl] [Nickel chloride]	1.33 ± 0.21

Same assay, conditions: Biolog plate: PM13; well positions: B9-12; wild type K904; 4 h

Compound	PosmB-lux reporter fold induction
CCn1cc(C(=O)O)c(=O)c2cc3c(cc21)OCO3 [Oxolinic acid]	2.12 ± 0.57

Same assay, conditions: Biolog plate: PM13; well positions: C9-12; wild type K904; 4 h

Compound	PosmB-lux reporter fold induction
[K+].[K+].[O]=[Cr](=[O])([O-])[O-] [Potassium chromate]	2.55 ± 0.8

Same assay, conditions: Biolog plate: PM13; well positions: E5-8; wild type K904; 4 h

Compound	PosmB-lux reporter fold induction
CN[C@@H]1[C@@H](O)[C@@H](O[C@@H]2[C@@H](O)[C@H](O[C@H]3O[C@H]([C@@H](C)O)[C@@H](O)[C@H](O)[C@H]3N)[C@@H](N)C[C@H]2N)OC[C@]1(C)O [Geneticin (G418)]	1.38 ± 0.22

Same assay, conditions: Biolog plate: PM14; well positions: B5-8; wild type K904; 4 h

Compound	PosmB-lux reporter fold induction
CCCCc1ccc(C(=O)O)nc1 [Fusaric acid]	3.83 ± 1.8

Same assay, conditions: Biolog plate: PM14; well positions: B9-12; wild type K904; 4 h

Compound	PosmB-lux reporter fold induction
O=[As]([O-])([O-])[O-].[Na+].[Na+].[Na+] [Sodium arsenate]	2.1 ± 0.74

Same assay, conditions: Biolog plate: PM14; well positions: C9-12; wild type K904; 4 h

Compound	PosmB-lux reporter fold induction
N#CO [Sodium cyanate]	2.06 ± 0.13

Same assay, conditions: Biolog plate: PM14; well positions: D1-4; wild type K904; 4 h

Compound	PosmB-lux reporter fold induction
[Cl][Cd][Cl] [Cadmium chloride]	1.35 ± 0.73

Same assay, conditions: Biolog plate: PM14; well positions: D5-8; wild type K904; 4 h

Compound	PosmB-lux reporter fold induction
O=C(O)CI [Iodoacetate]	1.93 ± 0.39

Same assay, conditions: Biolog plate: PM14; well positions: D9-12; wild type K904; 4 h

Compound	PosmB-lux reporter fold induction
[Na+].[Na+].[O]=[Cr](=[O])([O-])[O][Cr](=[O])(=[O])[O-] [Sodium dichromate]	1.55 ± 0.067

Same assay, conditions: Biolog plate: PM14; well positions: G9-12; wild type K904; 4 h

Compound	PosmB-lux reporter fold induction
O=[N+]([O-])[O-].[Na+] [Sodium nitrate]	3.75 ± 1.3

Same assay, conditions: Biolog plate: PM15; well positions: E9-12; wild type K904; 4 h

Compound	PosmB-lux reporter fold induction
C[n+]1ccc(-c2cc[n+](C)cc2)cc1 [Methyl viologen]	1.4 ± 0.25

Same assay, conditions: Biolog plate: PM15; well positions: G5-8; wild type K904; 4 h

Compound	PosmB-lux reporter fold induction
[N-]=[N+]=[N-] [Sodium azide]	34 ± 10

Same assay, conditions: Biolog plate: PM15; well positions: H1-4; wild type K904; 4 h

Compound	PosmB-lux reporter fold induction
O=[N+]([O-])c1ncc[nH]1 [2-Nitroimidazole]	1.17 ± 0.56

Same assay, conditions: Biolog plate: PM16; well positions: C1-4; wild type K904; 4 h

Compound	PosmB-lux reporter fold induction
CN(C)S(=O)(=O)N(SC(F)(Cl)Cl)c1ccccc1 [dichlofluanid]	1.03 ± 0.34

Same assay, conditions: Biolog plate: PM16; well positions: C9-12; wild type K904; 4 h

Compound	PosmB-lux reporter fold induction
CCCCCCCCCCCCCCCC[n+]1ccccc1 [cetylpyridinium]	1.47 ± 0.48

Same assay, conditions: Biolog plate: PM16; well positions: D1-4; wild type K904; 4 h

Compound	PosmB-lux reporter fold induction
O=[N+]([O-])c1ccc(Cl)c([N+](=O)[O-])c1 [1-chloro-2,4-dinitrobenzene]	1.37 ± 0.54

Same assay, conditions: Biolog plate: PM16; well positions: F1-4; wild type K904; 4 h

Compound	PosmB-lux reporter fold induction
O=[Te]([O-])[O-].[K+].[K+] [potassium tellurite]	1.75 ± 1.1
